# Results from the supplement of paper PMC8975748.
# Counter-ions that a name gives are not always drawn. ± gives the standard deviation of the averaged measurements.
# Columns and labels:
# [1] = tested on: Saccharomyces cerevisiae BY4741 SeMeCo community; experiment: z-score of prototroph abundance vs DMSO median; higher = larger share of this subpopulation than in DMSO controls; conditions: 10 µM; 24 h; SM minimal medium; subpopulation (auxotrophy): Prototroph
# Outline: (§1)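 Automated confocal microscopy of paraformaldehyde-fixed cells was used to follow a Saccharomyces cerevisiae BY4741 community carrying four plasmids, each restoring one auxotrophy and encoding a distinct fluorescent protein. The community was pre-grown overnight to OD600 1.0, diluted to 0.3, and added at 70 µl to 384-well plates acoustically predosed with library drugs (10 µM final) for 24 h of growth in minimal SM medium. Single-auxotroph fluorescent strains set thresholds and autofluorescence correction, and each subpopulation's abundance was scored as a z-score against the vehicle-well median.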
# [2] = tested on: Saccharomyces cerevisiae BY4741 SeMeCo community; experiment: z-score of subpopulation abundance vs DMSO median, subpopulation auxotrophic for M; higher = larger share of this subpopulation than in DMSO controls; conditions: 10 µM; 24 h; SM minimal medium; subpopulation (auxotrophy): M
# Outline: as §1
# [3] = tested on: Saccharomyces cerevisiae BY4741 SeMeCo community; experiment: z-score of subpopulation abundance vs DMSO median, subpopulation auxotrophic for L; higher = larger share of this subpopulation than in DMSO controls; conditions: 10 µM; 24 h; SM minimal medium; subpopulation (auxotrophy): L
# Outline: as §1
# [4] = tested on: Saccharomyces cerevisiae BY4741 SeMeCo community; experiment: z-score of subpopulation abundance vs DMSO median, subpopulation auxotrophic for U; higher = larger share of this subpopulation than in DMSO controls; conditions: 10 µM; 24 h; SM minimal medium; subpopulation (auxotrophy): U
# Outline: as §1
# [5] = tested on: Saccharomyces cerevisiae BY4741 SeMeCo community; experiment: z-score of subpopulation abundance vs DMSO median, subpopulation auxotrophic for H; higher = larger share of this subpopulation than in DMSO controls; conditions: 10 µM; 24 h; SM minimal medium; subpopulation (auxotrophy): H
# Outline: as §1
# [6] = tested on: Saccharomyces cerevisiae BY4741 SeMeCo community; experiment: z-score of subpopulation abundance vs DMSO median, subpopulation auxotrophic for LU; higher = larger share of this subpopulation than in DMSO controls; conditions: 10 µM; 24 h; SM minimal medium; subpopulation (auxotrophy): LU
# Outline: as §1
# [7] = tested on: Saccharomyces cerevisiae BY4741 SeMeCo community; experiment: z-score of subpopulation abundance vs DMSO median, subpopulation auxotrophic for LM; higher = larger share of this subpopulation than in DMSO controls; conditions: 10 µM; 24 h; SM minimal medium; subpopulation (auxotrophy): LM
# Outline: as §1
# [8] = tested on: Saccharomyces cerevisiae BY4741 SeMeCo community; experiment: z-score of subpopulation abundance vs DMSO median, subpopulation auxotrophic for HM; higher = larger share of this subpopulation than in DMSO controls; conditions: 10 µM; 24 h; SM minimal medium; subpopulation (auxotrophy): HM
# Outline: as §1
# [9] = tested on: Saccharomyces cerevisiae BY4741 SeMeCo community; experiment: z-score of subpopulation abundance vs DMSO median, subpopulation auxotrophic for HU; higher = larger share of this subpopulation than in DMSO controls; conditions: 10 µM; 24 h; SM minimal medium; subpopulation (auxotrophy): HU
# Outline: as §1
# [10] = tested on: Saccharomyces cerevisiae BY4741 SeMeCo community; experiment: z-score of subpopulation abundance vs DMSO median, subpopulation auxotrophic for HL; higher = larger share of this subpopulation than in DMSO controls; conditions: 10 µM; 24 h; SM minimal medium; subpopulation (auxotrophy): HL
# Outline: as §1
# [11] = tested on: Saccharomyces cerevisiae BY4741 SeMeCo community; experiment: z-score of subpopulation abundance vs DMSO median, subpopulation auxotrophic for HLU; higher = larger share of this subpopulation than in DMSO controls; conditions: 10 µM; 24 h; SM minimal medium; subpopulation (auxotrophy): HLU
# Outline: as §1
# [12] = tested on: Saccharomyces cerevisiae BY4741 SeMeCo community; experiment: z-score of subpopulation abundance vs DMSO median, subpopulation auxotrophic for HLM; higher = larger share of this subpopulation than in DMSO controls; conditions: 10 µM; 24 h; SM minimal medium; subpopulation (auxotrophy): HLM
# Outline: as §1
# [13] = tested on: Saccharomyces cerevisiae BY4741 SeMeCo community; experiment: z-score of subpopulation abundance vs DMSO median, subpopulation auxotrophic for HUM; higher = larger share of this subpopulation than in DMSO controls; conditions: 10 µM; 24 h; SM minimal medium; subpopulation (auxotrophy): HUM
# Outline: as §1
# [14] = tested on: Saccharomyces cerevisiae BY4741 SeMeCo community; experiment: z-score of subpopulation abundance vs DMSO median, subpopulation auxotrophic for LUM; higher = larger share of this subpopulation than in DMSO controls; conditions: 10 µM; 24 h; SM minimal medium; subpopulation (auxotrophy): LUM
# Outline: as §1
# [15] = tested on: Saccharomyces cerevisiae BY4741 SeMeCo community; experiment: z-score of subpopulation abundance vs DMSO median, subpopulation auxotrophic for HLUM; higher = larger share of this subpopulation than in DMSO controls; conditions: 10 µM; 24 h; SM minimal medium; subpopulation (auxotrophy): HLUM
# Outline: as §1
# [16] = tested on: Saccharomyces cerevisiae BY4741 SeMeCo community; experiment: mean cell size (pixel area) (pixels); higher = larger cells; conditions: 10 µM; 24 h; SM minimal medium
# Outline: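 A Saccharomyces cerevisiae BY4741 community carrying four plasmids, each with a fluorescent marker and each complementing one auxotrophy, was exposed for 24 h to drug at a final 10 µM in SM medium in acoustically predosed 384-well plates. The overnight preculture (OD600 = 1.0) was diluted to OD600 = 0.3 before 70 µl was added per well. Cells were then fixed with paraformaldehyde, imaged by automated confocal microscopy and analysed in Harmony to derive mean cell pixel area per well, averaged over 3 replicates. Same SeMeCo high-content imaging drug screen: Selleck FDA-approved drugs at 10 µM, 24 h in SM medium, 384-well plates, 3 replicates.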
# [17] = tested on: Saccharomyces cerevisiae BY4741 SeMeCo community; experiment: z-score of subpopulation abundance vs DMSO median, subpopulation auxotrophic for UM; higher = larger share of this subpopulation than in DMSO controls; conditions: 10 µM; 24 h; SM minimal medium; subpopulation (auxotrophy): UM
# Outline: as §1
Structure (SMILES),z-score of prototroph abundance [1],z-score of subpopulation abundance [2],z-score of subpopulation abundance [3],z-score of subpopulation abundance [4],z-score of subpopulation abundance [5],z-score of subpopulation abundance [6],z-score of subpopulation abundance [7],z-score of subpopulation abundance [8],z-score of subpopulation abundance [9],z-score of subpopulation abundance [10],z-score of subpopulation abundance [11],z-score of subpopulation abundance [12],z-score of subpopulation abundance [13],z-score of subpopulation abundance [14],z-score of subpopulation abundance [15],mean cell size [16],z-score of subpopulation abundance [17]
CC(C)C(=O)Oc1ccc(CO)cc1[C@H](CCN(C(C)C)C(C)C)c1ccccc1 [Fesoterodine Fumarate],0.94,0,-0.39,0.1,-1.08,-0.25,-0.9,-0.41,-0.72,-0.27,-0.16,-1,-0.72,-0.22,-1.13,–,–
CCCCCCCCN=c1ccn(CCCCCCCCCCn2ccc(=NCCCCCCCC)cc2)cc1 [Octenidine Dihydrochloride],-16.1,-8.04,3.6,–,13.2,14.2,–,–,23.6,20,5.94,27.7,26.9,13.8,–,9.029 ± 0.063,13.5
Cc1onc(-c2ccccc2)c1-c1ccc(S(N)(=O)=O)cc1 [Valdecoxib],1,-0.21,0.01,-0.55,-0.55,-0.06,0.09,-0.77,-0.23,-0.64,-0.52,-0.74,-0.83,-0.21,-0.56,–,-0.64
C[C@]12CC[C@@H]3c4ccc(OC(=O)c5ccccc5)cc4CC[C@H]3[C@@H]1CC[C@@H]2O [Estradiol Benzoate],-0.27,0.35,0.05,-0.43,-0.36,-0.68,–,0.05,-0.12,-0.31,-0.51,-0.6,0.38,0.37,–,12.4 ± 0.25,0.15
N=C(N)NS(=O)(=O)c1ccc(N)cc1 [Sulfaguanidine],1.31,0,-0.1,-0.5,-0.42,-0.67,-0.87,-0.09,-0.96,-0.4,-0.69,-1.22,-1.13,–,-1.13,–,-0.62
CCN(CC)CCOc1ccc(C(=C(Cl)c2ccccc2)c2ccccc2)cc1 [Clomifene citrate],-1.75,0.99,0.3,0.29,0.53,1.04,1.33,1.75,1.86,1.64,2.19,1.37,1.42,–,0.41,–,0.9
Cc1cccc(C)c1NC(=O)C1CCCCN1C (configuration not stated) [Mepivacaine],-0.01,0.42,-0.3,–,-1.62,-0.35,–,-0.49,-0.53,-0.24,0.12,-0.7,-0.62,–,–,12.2 ± 0.28,0.24
